# Compound activity as filed in PubChem BioAssay.
# Cav3 T inh – blocks human Cav3.2 T-type calcium channel. O95180. Cav3.2-expressing cells, Fluo-4 calcium fluorescence FDSS; stronger effect = lower value. B-score at 10 µM. 4% of 100,000 active;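 active = single-dose well whose peak fluorescence ratio is a statistical outlier from its plate by either plate-standardised score or position-corrected B-score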
# CYP2C9 inhib – human CYP2C9 inhibition; 20% of 96,000 active; AID 777; inhibition, % at 5 µM; CYP2C9 Supersomes, luciferin-H conversion, luminescence; P11712;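 active = blocking of liver enzyme CYP2C9 beyond about 50% at 5 µM, limit read from the data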
# Target sequence (P11712 whole entry, looked up): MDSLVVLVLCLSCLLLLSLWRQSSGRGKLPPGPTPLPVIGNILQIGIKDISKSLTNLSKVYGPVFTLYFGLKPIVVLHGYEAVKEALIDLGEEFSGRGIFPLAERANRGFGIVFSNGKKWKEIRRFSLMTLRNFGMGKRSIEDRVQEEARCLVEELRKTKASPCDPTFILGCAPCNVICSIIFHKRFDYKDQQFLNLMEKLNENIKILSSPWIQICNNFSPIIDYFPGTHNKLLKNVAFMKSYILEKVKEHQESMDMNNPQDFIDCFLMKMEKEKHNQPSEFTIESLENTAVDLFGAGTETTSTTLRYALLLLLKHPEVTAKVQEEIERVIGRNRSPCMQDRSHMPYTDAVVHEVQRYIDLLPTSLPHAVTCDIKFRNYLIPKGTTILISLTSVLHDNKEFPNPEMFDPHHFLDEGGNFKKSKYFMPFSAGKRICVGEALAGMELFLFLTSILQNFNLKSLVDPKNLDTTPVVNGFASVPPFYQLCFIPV
# CYP2C19 act – increases human CYP2C19 enzyme activity; P33261; recombinant CYP2C19, luciferin-H EGE luminescence; stronger effect = higher value; 0 = fully inhibited enzyme, 1 = untreated enzyme; activation factor at 5 µM; 96,000 tested, under 10 active; AID 1025;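 active = activation factor of at least 2 at 5 µM in the primary screen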;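 also: 0 = wells with 2.5 mM tranylcypromine and 1 = vehicle-only wells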
# CYP2C9 activ – increases human cytochrome P450 2C9 activity; P11712; recombinant CYP2C9, luciferin-H conversion, luminescence; stronger effect = higher value; factor 1 = untreated enzyme, 0 = blocked; activation factor at 5 µM; 1.4% of 96,000 active; AID 1024;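 active = activation factor of 2 or more for CYP2C9 at a 5 µM dose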;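 also: 0 = sulfaphenazole-blocked wells and 1 = vehicle-only wells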
# CYP2C19 inhib – inhibitors of human CYP2C19; CYP2C19 Supersomes, luciferin-H EGE luminescence, 30 min; inhibition, % at 5 µM; 21% of 96,000 active; AID 778;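 active = CYP2C19 inhibition above a set limit at 5 µM in the primary screen, cut at about 50% in these data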;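 also: plate controls were negative control wells for no effect and 2.5 mM tranylcypromine positive control for full effect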
# Active calls of the source: *; · = no result given. Sampled rows, rich in hits. Any-hit rate of the full collection: about 27%.
SMILES,Cav3 T inh,CYP2C9 inhib,CYP2C19 act,CYP2C9 activ,CYP2C19 inhib
Cc1cc(C)n2nc(SCn3nnc4ccccc4c3=O)nc2n1,0.27,8,0.3,0.9,72*
CCOC(=O)N1CCC(N2CC34C=CC(O3)C(C(=O)Nc3ccc(C(C)C)cc3)C4C2=O)CC1 (stereo not drawn),0.97,76*,0.8,0.2,16
O=S(=O)(CCc1nnc(-c2ccccc2)o1)c1ccc2ccccc2c1,0.33,-1,0.9,1,13
Cc1ccc(-n2c(C)cc(/C=N/NC(=O)c3ccc(CN4CCOCC4)cc3)c2C)cc1,-0.83,30,1,0.7,-1
Cc1cc(=O)c(C(=O)O)cn1Nc1ccc(Cl)cc1,-0.57,-5,0.9,1.1,12
Cc1cc(C)nc(NC(=O)CN2C(=O)c3ccccc3C2=O)n1,0.0026,-23,1.1,1.2,-6
Cc1ccccc1C(=O)NC1CCN(C(=O)N2CCOCC2)CC1,-0.37,·,·,·,·
COCCNC(=O)C1CC(c2cccc(OC)c2)=NO1 (stereo not drawn),-0.47,-11,0.9,1.1,7
O=C(Nc1cccc(F)c1)NC1CCCCC1,0.57,41,0.4,0.6,55*
COc1ccccc1NC(=O)CSc1nnc(COc2ccc(Cl)cc2)n1Cc1ccco1,-2.5,23,0.8,0.8,21
CCOc1ccc(NC(=O)N2CCC(n3c(=O)[nH]c4ccccc43)CC2)cc1,-0.78,66*,0.7,0.3,28
C=CCOCC(O)CS(=O)(=O)Cc1ccc(Cl)cc1 (stereo not drawn),0.00095,17,0.3,0.8,74*
Cc1cc(C)nc(-n2nc(C)cc2NC(=O)CNCc2ccccc2)n1,-0.025,61*,0.7,0.4,33
CCOc1cc(S(=O)(=O)N(Cc2ccccc2)Cc2ccccc2)c(OCC)cc1-n1cnnn1,·,41,0.8,0.6,24
O=C(CSc1n[nH]c(-c2ccncc2)n1)Nc1ccccn1,-0.016,77*,0.5,0.2,50*
C1=CC2CC1CC2CNCc1ccco1 (stereo not drawn),·,-7,0.9,1.1,10
CC(C)NC(=O)C1CCN(C(=O)C(C(=O)c2ccccc2)n2cc(Cl)ccc2=O)CC1 (stereo not drawn),1.1,4,1,1,1
O=C(NC1CCCCC1)C(c1ccccc1)N1CCC2(CC1)OCCO2 (stereo not drawn),0.7,20,0.7,0.8,26
CN1CCN(Cc2c(O)ccc3c(-c4ccccc4)cc(=O)oc23)CC1,1.1,19,0.5,0.8,54*
Cc1ccc2cc(CN(Cc3ccco3)S(=O)(=O)c3c(C)ccc4nsnc34)c(=O)[nH]c2c1,0.37,89*,0.5,0.1,54*
CN(C)S(=O)(=O)c1ccc(NC(=O)COC(=O)c2ccccn2)cc1,1.2,-8,1,1.1,-3
CCOc1ncccc1C(=O)NCC1COc2ccccc2O1 (stereo not drawn),-0.96,88*,0.1,0.1,88*
Cn1c(SCCCC(=O)c2ccc(Br)cc2)nnc1-c1ccncc1,·,93*,0.3,0.1,75*
COC(=O)c1ccc(CSc2nc(C(F)(F)F)c3c(c2C#N)CCC3)o1,·,6,0.2,0.9,78*
Cc1ccccc1NC(=S)NC(C)C(c1cccs1)N1CCOCC1 (stereo not drawn),-0.0071,·,·,·,·
SMILES,Cav3 T inh,CYP2C9 inhib,CYP2C19 act,CYP2C9 activ,CYP2C19 inhib
COCc1cc(=O)[nH]c(Nc2nc(C)c3cc(OC)ccc3n2)n1,·,22,1,0.8,-1
Cc1ccc(C(=O)NNC(=S)NC(=O)c2ccc(Cl)cc2Cl)cc1,-3.2,49,1,0.5,4
Nc1c(NCc2ccccc2)c2ccccc2oc1=O,-1.8,73*,0,0.3,97*
COc1cc(CCN2C(=O)N[C@@H](CCc3ccccc3)C(C(C)=O)=C2C)cc(OC)c1OC,1.1,·,·,·,·
O=C(CCN1CCC(c2ccccc2)C1)c1ccc2c(c1)OCCO2 (stereo not drawn),-0.19,-30,1.1,1.3,-5
CC1(C(=O)N2CC3(CC(c4cccc(NC(=O)CC(c5ccccc5)c5ccccc5)c4)=NO3)C[C@@H]2C(N)=O)CC1 (stereo partly drawn),-0.011,·,·,·,·
CC(Oc1ccc(Cl)cc1Cl)C(=O)NCc1ccncc1 (stereo not drawn),0.64,98*,0,0,100*
c1ccc(CN2CCN(C3=Nc4cccc5cccc3c45)CC2)cc1,-0.22,14,0.4,0.9,57*
Cc1nc2c(-c3ccc(F)cc3)c(C)nn2c(C)c1CCC(=O)N1CCC(Cc2ccccc2)CC1,-6.2*,51*,0.7,0.5,30
COc1ccc(Cn2c(CCC(=O)Nc3ccccc3)nc3cccnc32)cc1,1.9,-3,0.8,1,21
O=C(NC(=S)Nc1ccc(C(=O)N2CCOCC2)cc1)c1ccc([N+](=O)[O-])cc1,0.59,4,0.8,1,18
CCC(=O)N1CCc2cc(S(=O)(=O)NCCC(=O)N3CCN(c4ccccn4)CC3)ccc21,1.1,8,1.1,0.9,-15
NNC(=O)c1ccc([N+](=O)[O-])c(CS(=O)(=O)c2ccc(Cl)cc2)c1,·,33,0.3,0.7,75*
Cc1ccc(SCCN2CCN(CC(C)C)CCC2=O)cc1,-0.23,·,·,·,·
COc1ccccc1CNC(=O)Nc1cccs1,-0.42,41,0.1,0.6,88*
COc1ccc(CNC(=O)c2csnn2)cc1,1.1,4,0.5,1,52*
CCc1ccc(/C=C/C(=O)c2c(C)cc(C)[nH]c2=O)cc1,1.4,-23,0.2,1.2,80*
COc1cc2c(cc1OC)C(c1ccc(-c3ccc(Cl)c(Cl)c3)o1)=NCC2,-2,95*,0.2,0.1,83*
O=C(NNC(=O)C1CCN(Cc2ccccc2)CC1)c1cccc(Cl)c1,·,17,0.9,0.8,11
O=C(N/N=C\c1ccc(Cl)cc1Cl)c1sccc1-n1cccc1,-0.02,51*,0.7,0.5,33
Cn1c(=O)c2c(ncn2CC(=O)Nc2nc3ccc(F)cc3s2)n(C)c1=O,1.2,59*,1.2,0.4,-20
CCOC(=O)c1oc2ccccc2c1CSc1nnnn1-c1ccc(C)cc1,-3.9*,·,·,·,·
O=C(Nc1ccccc1)c1ccccc1NS(=O)(=O)c1ccc(Cl)s1,-8.7*,·,·,·,·
COc1ccc(S(=O)(=O)NCC(c2cccnc2)N2CCN(c3ccccc3OC)CC2)cc1C (stereo not drawn),-0.27,43,0.3,0.6,74*
O=C(CN1C(=O)c2cccc3cccc1c23)NCc1ccc2c(c1)OCO2,-0.57,-300,0.3,4*,68*
CN1CCCN(C(=O)c2ccc(Cl)c(S(=O)(=O)N(C)c3ccccc3)c2)CC1,2.1,30,1.1,0.7,-10
